This note sets out measurements from PubChem BioAssay.

Calls of active or inactive are those of the source.

The test system of test [1] is PRMT1 (protein arginine N-methyltransferase 1). The experiment in a line: PRMT1 binders on small-molecule microarrays, primary screen, biochemical, small-molecule microarray, 635 nm fluorescence (AID 1088).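 Further: binding of Prmt1 protein to compounds spotted on small-molecule microarray slides.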 The conditions noted are these: small-molecule microarray binding, higher = more signal.
Test [2] is described as follows: yeast growth modulation, basal conditions, primary screen, YJM789 clinical isolate, OD600, 24 h (AID 1089).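 Further: growth of clinical yeast isolate S. cerevisiae YJM 789 seeded 1000 cells per well; test concentration not given here.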 The conditions noted are these: S. cerevisiae YJM789 growth, higher = more signal, called active from +8 up or from −8 down.
Test [3] in a line: fission yeast growth modulation, primary screen, strain 972, OD600, 24 h, no modulator (AID 1090).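 Further: basal condition with compound alone and no growth modifier present; test concentration not given here.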 The conditions noted are these: S. pombe 972 growth, higher = more signal, called active from +8 up or from −8 down.
Test [4] can be described thus: S. cerevisiae growth modulation with rapamycin, primary screen, strain BY4716, OD600, 96 h (AID 1091). Further: test concentration not given here. The conditions noted are these: higher = more signal, called active from +8 up or from −8 down.
In test [5] the target is Torsin-1A-interacting protein 2 (Homo sapiens) (UniProt Q8NFQ8). The experiment in a line: LULL1 binders on small-molecule microarray, primary screen, cell lysate, human LULL1 lysate, 635/667 nm fluorescence (AID 1092).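 Further: probe is lysate of COS7 cells overexpressing human LULL1; score merges per-feature 667 nm fluorescence with signal-to-noise.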 The conditions noted are these: hLULL1 lysate binding, 635 nm fluorescence, higher = more signal.
Sequence of Torsin-1A-interacting protein 2 (Homo sapiens) (Q8NFQ8 whole entry, looked up): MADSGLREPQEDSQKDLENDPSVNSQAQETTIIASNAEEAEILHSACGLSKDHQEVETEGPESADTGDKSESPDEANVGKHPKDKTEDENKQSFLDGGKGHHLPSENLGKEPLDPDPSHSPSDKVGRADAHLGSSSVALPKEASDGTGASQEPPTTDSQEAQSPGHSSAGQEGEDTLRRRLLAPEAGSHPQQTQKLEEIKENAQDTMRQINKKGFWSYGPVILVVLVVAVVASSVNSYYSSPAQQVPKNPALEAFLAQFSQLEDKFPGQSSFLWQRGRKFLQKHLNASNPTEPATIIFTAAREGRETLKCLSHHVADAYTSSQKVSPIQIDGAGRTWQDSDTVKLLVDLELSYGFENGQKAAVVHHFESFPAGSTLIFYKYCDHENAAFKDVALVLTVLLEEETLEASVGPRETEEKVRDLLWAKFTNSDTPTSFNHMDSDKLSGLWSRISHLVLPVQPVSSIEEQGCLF
Test [6] in a line: E. coli growth modulation, two-sided OD650, primary screen, E. coli filamentation project, strain DRC41, 24 h (AID 1093).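 Further: MC1000 strain lacking acrAB efflux and sulA so SOS filamentation is blocked; test concentration not given here.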 The conditions noted are these: OD650, 24 h, higher = more signal, called active from +8 up or from −8 down.
A short description of test [7]: small-molecule microarray binders of probe aLefty2, primary screen, biochemical, biotinylated probe, 635/667 nm fluorescence (AID 1094).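 Further: score merges spot fluorescence near 667 nm with spot signal-to-noise ratio.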 The conditions noted are these: higher = more signal.
Test [8] relates to Noggin (protein binding on small-molecule microarray). The experiment in a line: Noggin binders on small-molecule microarray, primary screen, biochemical, 635/667 nm fluorescence (AID 1095).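 Further: score merges 667 nm feature fluorescence with signal to noise over triplicate slides.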 The conditions noted are these: 635 nm fluorescence, higher = more signal.
Test [9] addresses Neurogenic locus notch homolog protein 3 (Homo sapiens) (UniProt Q9UM47). The test is described as follows: NOTCH3 binders on small-molecule microarray, primary screen, biochemical, 635/667 nm fluorescence (AID 1096). The conditions noted are these: NOTCH3 binding, 635 nm fluorescence, higher = more signal.
Test [10] in a line: small-molecule microarray binders of probe aEGFR, primary screen, biochemical, biotinylated probe, 635/667 nm fluorescence (AID 1097).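 Further: probe is a biotinylated anti-EGFR antibody binding compounds printed on slides; score combines fluorescence near 667 nm and signal to noise of each spot.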 The conditions noted are these: higher = more signal.

Sequence of Neurogenic locus notch homolog protein 3 (Homo sapiens) (Q9UM47 whole entry, looked up): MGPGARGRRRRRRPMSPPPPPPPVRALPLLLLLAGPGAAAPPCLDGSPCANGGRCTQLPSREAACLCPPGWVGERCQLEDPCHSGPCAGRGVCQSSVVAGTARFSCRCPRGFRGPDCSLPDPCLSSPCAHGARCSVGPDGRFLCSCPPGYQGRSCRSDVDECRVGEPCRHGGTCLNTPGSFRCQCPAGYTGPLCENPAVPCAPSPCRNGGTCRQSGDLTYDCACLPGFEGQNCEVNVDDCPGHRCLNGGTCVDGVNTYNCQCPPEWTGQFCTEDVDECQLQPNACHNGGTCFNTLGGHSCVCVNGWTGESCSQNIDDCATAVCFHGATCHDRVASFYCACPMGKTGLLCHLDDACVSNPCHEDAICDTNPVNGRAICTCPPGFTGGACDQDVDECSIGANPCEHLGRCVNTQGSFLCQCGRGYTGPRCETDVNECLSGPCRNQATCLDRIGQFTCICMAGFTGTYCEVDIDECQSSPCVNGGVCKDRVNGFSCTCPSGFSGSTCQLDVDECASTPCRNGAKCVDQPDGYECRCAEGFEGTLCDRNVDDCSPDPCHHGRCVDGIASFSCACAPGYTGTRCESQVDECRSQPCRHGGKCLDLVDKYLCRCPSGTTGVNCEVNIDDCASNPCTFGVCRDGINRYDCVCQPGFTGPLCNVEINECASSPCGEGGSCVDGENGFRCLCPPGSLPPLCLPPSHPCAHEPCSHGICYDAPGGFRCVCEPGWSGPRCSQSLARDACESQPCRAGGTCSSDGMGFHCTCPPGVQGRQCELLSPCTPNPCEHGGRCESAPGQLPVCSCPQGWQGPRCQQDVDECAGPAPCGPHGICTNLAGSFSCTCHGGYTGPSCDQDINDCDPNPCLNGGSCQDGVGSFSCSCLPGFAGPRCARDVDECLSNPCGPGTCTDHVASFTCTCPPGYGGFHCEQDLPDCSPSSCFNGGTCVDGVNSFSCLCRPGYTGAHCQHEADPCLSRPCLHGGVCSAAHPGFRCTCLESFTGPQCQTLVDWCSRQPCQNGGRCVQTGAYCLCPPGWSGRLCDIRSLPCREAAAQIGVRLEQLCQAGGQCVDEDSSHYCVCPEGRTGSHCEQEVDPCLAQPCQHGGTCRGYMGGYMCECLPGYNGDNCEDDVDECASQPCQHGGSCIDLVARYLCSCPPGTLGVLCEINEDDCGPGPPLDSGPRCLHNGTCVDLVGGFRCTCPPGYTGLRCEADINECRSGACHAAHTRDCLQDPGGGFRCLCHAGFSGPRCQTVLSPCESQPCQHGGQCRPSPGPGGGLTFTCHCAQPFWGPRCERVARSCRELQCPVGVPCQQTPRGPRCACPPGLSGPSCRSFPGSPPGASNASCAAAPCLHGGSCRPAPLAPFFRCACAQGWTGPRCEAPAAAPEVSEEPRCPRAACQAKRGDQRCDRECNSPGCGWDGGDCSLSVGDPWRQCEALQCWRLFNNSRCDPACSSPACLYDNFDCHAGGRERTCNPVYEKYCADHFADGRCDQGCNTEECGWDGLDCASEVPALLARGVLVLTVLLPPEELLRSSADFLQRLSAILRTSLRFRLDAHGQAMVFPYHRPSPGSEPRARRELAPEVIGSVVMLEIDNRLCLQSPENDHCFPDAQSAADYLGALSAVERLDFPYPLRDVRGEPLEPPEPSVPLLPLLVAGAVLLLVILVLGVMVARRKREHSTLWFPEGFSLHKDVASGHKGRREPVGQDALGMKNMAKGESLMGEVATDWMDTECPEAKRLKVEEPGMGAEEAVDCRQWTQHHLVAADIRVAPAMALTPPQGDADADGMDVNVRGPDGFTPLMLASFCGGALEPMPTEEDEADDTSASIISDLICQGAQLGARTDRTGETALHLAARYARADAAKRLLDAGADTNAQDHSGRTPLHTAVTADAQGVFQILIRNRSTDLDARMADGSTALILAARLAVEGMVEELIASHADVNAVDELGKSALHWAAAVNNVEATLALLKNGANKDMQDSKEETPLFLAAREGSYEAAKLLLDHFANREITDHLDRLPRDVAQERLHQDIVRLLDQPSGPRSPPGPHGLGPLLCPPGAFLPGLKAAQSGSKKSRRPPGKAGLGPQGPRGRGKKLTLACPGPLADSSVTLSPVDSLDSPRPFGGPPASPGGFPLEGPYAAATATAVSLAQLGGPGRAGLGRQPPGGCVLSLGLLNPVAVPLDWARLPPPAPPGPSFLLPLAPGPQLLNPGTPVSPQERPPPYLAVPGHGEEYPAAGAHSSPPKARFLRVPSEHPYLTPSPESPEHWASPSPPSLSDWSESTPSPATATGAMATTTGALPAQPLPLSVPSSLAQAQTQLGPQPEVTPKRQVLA

On to `C=C(CCCC)/C(=C/C[C@@H](OC(C)=O)c1ccccc1OCCO)c1cc(C(=O)OC)ccc1OC`, for which the composite z-score was 0.252 in test [1]; 0.615 in test [5]; -0.12 in test [7]; 0.0643 in [8]; -0.218 in test [9]; -0.185 in [10]. Besides, the z-score in test [2] was 1.03 (inactive); in test [3], 0.404 (inactive); in test [4] it was -0.358 (inactive); in [6] it was 0.531 (inactive).
Turning to `O=C1C2C=CC(C(O)c3c(F)cccc3Cl)N(Nc3ccccc3F)C2C(=O)N1c1ccccc1` (stereo not given), the composite z-score in test [1] was 0.0998; in test [5], 2.98; in test [7], 0.17; in test [8], 0.0424; in test [9], 1.05; in [10], 0.196. For the same compound, the z-score in [2] is 0.232 (inactive); in test [3], 1.03 (inactive); in test [4] it was 0.722 (inactive); in [6], -0.744 (inactive).
`O=C1NC(=O)C2C1C=CC(C(O)c1ccc(I)cc1)N2Nc1ccccn1` (stereo not given): the composite z-score was 0.321 in test [1]; 2.56 in test [5]; -0.0328 in [7]; 0.143 in test [8]; 0.15 in test [9]; -0.0947 in [10]. Besides, the z-score is -0.353 (inactive) in [2], 0.426 (inactive) in [3], 0.17 (inactive) in [4] and -0.956 (inactive) in [6].
`C=C(CCCC)/C(=C/C[C@H](OC(C)=O)c1ccccc1OCCO)c1cnc2ccccc2c1`: the composite z-score in test [1] was 1.32; in test [5] it was 1.15; in [7] it was -0.235; in test [8] it was 0.788; in test [9], 1.1; in test [10], -0.142. The z-score is 0.617 (inactive) in [2], -0.654 (inactive) in test [3], 0.826 (inactive) in test [4] and 0.02 (inactive) in test [6].
In the case of `O[C@@H](Cc1ccccc1)[C@@H](/C=C/C1CC1)NCc1cccc(Cl)c1`, the composite z-score in test [1] is -0.534; in test [5], -0.44; in test [7] it was 0.0558; in test [8], -1.08; in test [9] it was -0.419; in test [10], -0.296. Moreover, the z-score is -2.26 (inactive) in [2], -19 (active) in [3], -2.31 (inactive) in test [4] and -0.59 (inactive) in test [6].
Regarding `COc1ccc([C@H]2C[C@H]3C(I)=C[C@@H]2C(=O)[C@]32CO2)cc1`, the composite z-score is -0.639 in test [1]; -0.83 in test [5]; -0.161 in [7]; 0.387 in [8]; 0.816 in [9]; -0.135 in [10]. The z-score in test [2] was -1.61 (inactive); in [3], -15.3 (active); in test [4] it was -1.79 (inactive); in [6], 1.6 (inactive).
For the compound `COc1ccc([Si](C)(C)[C@@H]2[C@@H](CCO)O[C@]3(C(=O)N(Cc4cccc(N5CCOC5=O)c4)c4ccccc43)[C@H]2C)cc1`, the composite z-score in test [1] was 1.42; in test [5], 0.97; in test [7], -0.0357; in [8], 0.825; in [9], 0.797; in test [10], -0.0564. The z-score in test [2] is 4.03 (inactive); in test [3], 0.643 (inactive); in test [4], 37.8 (active); in test [6], 0.516 (inactive).
Take `O=C1NC(=O)C2C1C=CC(C(O)c1ccc(I)cc1)N2Nc1ccc(Cl)cc1Cl` (stereo not given): the composite z-score in test [1] is 0.265; in test [5], 2.64; in test [7] it was 0.162; in [8] it was -0.0422; in test [9] it was 0.925; in test [10], -0.0953. Also, the z-score was -9.39 (active) in test [2], -5.52 (inactive) in [3], -0.806 (inactive) in test [4] and -1.3 (inactive) in [6].
With `CC(=CC1CCCCC1)[C@@H](NC(=O)c1cccnc1)c1ccc(-c2ccccc2)cc1`, the composite z-score is -0.0028 in test [1]; 1.16 in [5]; -0.0042 in test [7]; -0.18 in test [8]; 0.298 in [9]; -0.222 in test [10]. Moreover, the z-score in test [2] is 1.36 (inactive); in [3], 0.92 (inactive); in test [4], 2.06 (inactive); in [6], -2.18 (inactive).
Regarding `NC(=O)NCC#Cc1ccc2c(c1)[C@]1(C(=O)N2)[C@H](C(=O)O)[C@H]2C(=O)O[C@H](c3ccccc3)[C@H](c3ccccc3)N2[C@@H]1c1ccc(O)cc1`, the composite z-score turned out to be 0.167 in test [1]; 0.68 in [5]; 0.883 in test [7]; 0.758 in [8]; 0.767 in test [9]; 0.0156 in test [10]. The z-score in test [2] is 0.0288 (inactive); in test [3], -0.856 (inactive); in test [4], -0.483 (inactive); in test [6] it was -1.16 (inactive).
In the case of `COCC(=C=CC[C@H](O)c1cccc(OCCO)c1)C[C@H](O)c1cc(Cl)cc(Cl)c1O`, the composite z-score in [1] was 1.54; in test [5] it was 1.29; in [7], -0.143; in test [8], 0.908; in [9] it was 1.04; in test [10] it was 0.0837. Besides, the z-score in [2] was 1.11 (inactive); in test [3] it was -0.6 (inactive); in [4] it was -0.225 (inactive); in test [6], 0.706 (inactive).
As for `CO[C@H]1O[C@H](CO)[C@@H](OC(=O)Nc2ccccc2-c2ccccc2)[C@H](OC(=O)Nc2ccccc2-c2ccccc2)[C@@H]1OC(=O)Nc1ccccc1-c1ccccc1`, the composite z-score is 1.54 in test [1]; 2.96 in test [5]; -0.0569 in test [7]; 0.761 in test [8]; 1.08 in test [9]; -0.0757 in [10]. Further, the z-score was 1.95 (inactive) in [2], 0.181 (inactive) in test [3], 7.28 (inactive) in [4] and 1.59 (inactive) in [6].
Turning to `C[C@H]1C2[C@H](Cc3ccccc3)NC(=O)[C@]23C(=O)NCC(=O)N2CCC[C@H]2C(=O)NC/C=C/CCC/C=C/C3[C@@H]2O[C@]12C` (stereo not given in full), the composite z-score in test [1] was -1.33; in test [5], -1.02; in test [7] it was -0.18; in test [8], -0.627; in test [9] it was -0.508; in [10], -0.278. Also, the z-score was 0.291 (inactive) in test [2], -0.0836 (inactive) in test [3], -0.0152 (inactive) in test [4] and 1.51 (inactive) in test [6].
As for `COC(=O)[C@@]1(Cc2ccccc2)[C@H]2c3cc(C(=O)N4CCCC4)n(Cc4ccc(O)c(OC)c4)c3C[C@H]2CN1C(=O)c1ccccc1`, the composite z-score in test [1] was -0.358; in [5], 3.43; in test [7], 0.641; in test [8] it was -0.786; in test [9], 0.79; in test [10], 0.249. Besides, the z-score in [2] was 1.21 (inactive); in test [3], 0.943 (inactive); in [4], 2.06 (inactive); in [6] it was -0.667 (inactive).
Regarding `NC(=O)[C@@H]1[C@H]2C(=O)O[C@H](c3ccccc3)[C@H](c3ccccc3)N2[C@H](c2ccc(OCCO)cc2)[C@@]12C(=O)Nc1ccc(C#CC3=CCCCC3)cc12`, the composite z-score in test [1] is 1.55; in test [5], 2.08; in [7] it was 0.0209; in [8] it was 1.35; in test [9], 0.951; in test [10] it was -0.0343. Moreover, the z-score was 0.529 (inactive) in [2], 0.544 (inactive) in [3], 2.91 (inactive) in test [4] and 1.69 (inactive) in test [6].
On to `COC(=O)c1c(CC[C@@H](CO)NC(=O)NCCc2c[nH]c3ccccc23)oc(C(=O)Cc2ccccc2)c1C(=O)OC`, for which the composite z-score was 0.578 in [1]; 1.53 in [5]; -0.117 in test [7]; 0.145 in [8]; 0.316 in [9]; -0.126 in test [10]. Besides, the z-score in [2] was 0.433 (inactive); in [3] it was 0.215 (inactive); in test [4], -1.62 (inactive); in [6] it was 0.528 (inactive).
As for `CN1C(=O)C2C=CC(C(O)c3c(F)cccc3Cl)N(NC(=O)OC(C)(C)C)C2C1=O` (stereo not given), the composite z-score in test [1] is 1.3; in test [5], 3.45; in [7] it was 0.18; in [8] it was -0.388; in test [9] it was 0.686; in [10], 0.0675. Besides, the z-score in test [2] was -0.143 (inactive); in test [3] it was 0.415 (inactive); in test [4], 0.635 (inactive); in test [6], -0.597 (inactive).
`COC(=O)[C@@]1(Cc2ccc(OC)cc2)[C@H]2c3cc(C(=O)N4CCCC4)n(CCCNc4ncc(C(F)(F)F)cc4Cl)c3C[C@H]2CN1C(=O)c1ccccc1`: the composite z-score was determined as 0.0457 in test [1]; 1.8 in test [5]; 0.987 in [7]; 0.341 in test [8]; 0.656 in [9]; 0.939 in test [10]. Also, the z-score in [2] is -0.496 (inactive); in test [3], 1.11 (inactive); in test [4], 1.35 (inactive); in [6] it was -0.537 (inactive).
Turning to `CCCCN1CC=CC23O[C@@H]4C=CCOC(=O)[C@@H]4[C@H]2C(=O)N(CCCCCCO)[C@@H]3C1=O` (stereo not given in full), the composite z-score was -0.598 in test [1]; 1.57 in test [5]; -0.0665 in test [7]; -1.84 in test [8]; -0.61 in test [9]; -0.244 in test [10]. Also, the z-score is -0.992 (inactive) in test [2], -0.053 (inactive) in [3], -0.362 (inactive) in test [4] and -0.44 (inactive) in test [6].
